Source: PubChem BioAssay
ERAP1 inh – blocks human ERAP1 aminopeptidase activity | AID 652197 | inhibition, % at 10.7 µM | recombinant ERAP1, Leu-AMC fluorescence, 60 min | Q9NZ08 | actives 0.15% (n = 340,000);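 active = mean replicate inhibition of at least 30%, or all replicates individually reaching that 30% level; inactive = mean below 30% and not every replicate reaching it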;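 also: 0% = neutral control wells and 100% = L-leucinethiol positive control wells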
Casp6 inh – caspase-6 (human) enzyme inhibition | P55212 | purified caspase-6, Z-VEID-R110 cleavage fluorescence | inhibition, % at 12.5 µM | actives 0.53% (n = 350,000);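 active = mean inhibition across replicates at least about 35%, with every replicate also reaching that limit, limit read from the data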;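 also: 0% = median of neutral control wells and 100% = no fluorescence left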
SIRT5 inh – inhibitors of human sirtuin-5 desuccinylase; Purified SirT5, succinyl-peptide AMC, trypsin-coupled fluorescence; inhibition, % at 15 µM; actives 1.1% (n = 330,000); in the data active = inhibition above about 15%
Target sequence (Q9NXA8 whole entry, looked up): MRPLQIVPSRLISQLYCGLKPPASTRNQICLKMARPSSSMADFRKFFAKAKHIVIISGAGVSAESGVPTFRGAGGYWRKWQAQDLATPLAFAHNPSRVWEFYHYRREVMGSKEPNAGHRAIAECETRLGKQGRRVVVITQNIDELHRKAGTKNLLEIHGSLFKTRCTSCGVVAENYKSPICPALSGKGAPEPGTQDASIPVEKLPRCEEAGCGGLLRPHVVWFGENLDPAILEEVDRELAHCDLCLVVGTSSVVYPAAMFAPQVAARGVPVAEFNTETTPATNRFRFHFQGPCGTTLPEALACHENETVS
FGF22 binding-1 – FGF22 (human) thermal shift binding; Q9HCT0; recombinant FGF22 thermal shift, SYPRO orange fluorescence; percent of sucrose octasulfate shift, DMSO zero; activity (Tm shift, normalised), % at 9.99 µM; actives 1.5% (n = 340,000);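 active = mean Tm shift, scaled 0 neutral to 100 positive control, at about 1.3% or above, every replicate too, limit read from the data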
Target sequence (Q9HCT0 whole entry, looked up): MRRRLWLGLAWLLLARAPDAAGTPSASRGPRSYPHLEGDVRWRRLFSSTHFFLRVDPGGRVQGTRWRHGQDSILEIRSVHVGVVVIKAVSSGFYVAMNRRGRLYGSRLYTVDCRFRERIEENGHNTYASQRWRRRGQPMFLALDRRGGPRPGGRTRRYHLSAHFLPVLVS
FGF22 binding-2 – binds human FGF22 shifting its melting temperature; shares compounds with FGF22 binding-1; recombinant FGF22 thermal shift, SYPRO orange fluorescence; thermal shift activity, °C (ΔTm) at 38 µM; actives 2% (n = 1,000); AID 720646;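 active = fitted rise in melting shift crosses a set limit at or below the top valid dose tested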
FGF22 TSA DP – FGF22 (human) binding by thermal shift. 50 tested, under 10 active. shares compounds with FGF22 binding-1. Tm shift (activity), % at 38 µM. Thermal shift assay, SYPRO orange, melting temperature shift;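 active = compounds whose fitted dose curve of melting temperature shift rises past a set threshold within the tested doses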
TSA no protein – compound-only SYPRO artifact for FGF22 binders; shares compounds with FGF22 binding-1; compound-only SYPRO orange thermal shift counter-screen, no protein; AC50, µM (highest dose often 38 µM); actives 2% (n = 1,000);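 active = rising signal whose fitted curve reaches the 0.54 level within the top valid dose, showing a melting point, actives reach about 13 µM in these data; inactive = the rest, including activity in the opposite direction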; also: value is where the raw curve crosses a fixed level and not half-maximal
An asterisk follows results filed as active; i = inactive; x = no result shown; ! = a repeat was not active; [ ] = another dose, or the depositor's remark. Shown are actives, neighbours in structure and some others; about 3.1% of the full set was active somewhere.

SMILES	ERAP1 inh	Casp6 inh	SIRT5 inh	FGF22 binding-1	FGF22 binding-2	TSA no protein	others
C[C@H](CO)N1C[C@H](C)[C@H](CN(C)C(=O)Nc2ccc3c(c2)OCO3)Oc2cc(C3=CCCCC3)ccc2S1(=O)=O	2	-5	14	1.6*	-0.031	11µM*
O=S(=O)(/N=C(/Nc1nccs1)c1ccc(F)cc1)c1ccccc1	-1	-1	x	38*	-0.062	i
Cc1cccc(OCC(=O)Nc2cc(NC(=O)COc3cccc(C)c3)cc(C(=O)O)c2)c1	0	-1	-7	0	x	x
CCCNC(=O)N1CC2(CCN(C(=O)C3CCC3)CC2)c2c([nH]c3cc(OC)ccc23)[C@@H]1CO	x	x	0	0	x	x
Nc1nonc1N/N=C\c1ccccc1	1	5	-1	2.0*	0.6	i
O=c1ccc2cc(S(=O)(=O)Nc3ccc(Br)cc3)ccc2o1	-1	5	2	1.4*	-0.019	i
CNC[C@H]1Oc2ccc(NS(=O)(=O)c3ccc(F)cc3)cc2C(=O)N([C@@H](C)CO)C[C@H]1C	-6	0	2	0	x	x
O=C(N[C@H]1CC[C@H](CCNS(=O)(=O)c2ccccc2Cl)O[C@H]1CO)c1ccccc1	3	0	1	0	x	x
COc1cccc(NC(=O)CN(C)C(=O)c2ccc(NC3CC3)c([N+](=O)[O-])c2)c1	1	3	2	2.6*	0.12	i
CCOc1cccc(C(=O)Nc2ccc3[nH]ncc3c2)c1	2	-2	-1	1.6*	-0.074	i	FGF22 TSA DP=0
O=C(CCN1CCCCC1)NCC[C@@H]1CC[C@H](NC(=O)C2CCC2)[C@@H](CO)O1	-1	-4	1	0	x	x
COc1ccc(/C=N/N2C(C)CCCC2C)cc1OC (stereo not given)	0	-3	-3	38*	-0.091	i
COc1ccc(S(=O)(=O)N(C)C[C@@H]2Oc3c(NC(=O)Nc4ccc5c(c4)OCO5)cccc3C(=O)N([C@H](C)CO)C[C@H]2C)cc1	0	-2	1	0	x	x
CC=Cc1ccc2n(c1=O)C[C@H]1[C@H](CO)[C@@H](C(=O)NCC)N(C(=O)C3CCOCC3)[C@@H]21 (mixture of isomers)	-1	0	1	0	x	x
CCC(Cc1ccccc1)n1c(=S)[nH]c2ccccc2c1=O (stereo not given)	2	5	-5	1	x	x
COc1ccc(S(=O)(=O)Nc2ccc3c(c2)C(=O)N([C@H](C)CO)C[C@@H](C)[C@H](CN(C)CC2CC2)O3)cc1	-1	1	0	0	x	x
CCN(CC)c1ccc(C(=O)NNC(=O)CCNC(=O)c2ccccc2)cc1	-1	-1	0	0	x	x
Cc1cc(C)cc(NC(=O)Cn2nnc(C(=O)NCc3ccccc3Cl)c2N)c1	1	3	0	0	x	x
COC(=O)C[C@H]1CC[C@@H]2[C@@H](COc3ccc(NC(=O)Nc4cccc(C#N)c4)cc3C(=O)N2C)O1	-1	0	11	2.0*	-0.093[42 µM]	i	FGF22 TSA DP=0
COc1cccc(NC(=O)OCCN2CCN(Cc3ccccc3)CCC2=O)c1	-3	-2	-8	1.5*	0.16	i
O=C(Nc1ccccc1)N[C@H]1CC[C@@H](CCNC(=O)c2ccccc2F)O[C@@H]1CO	2	-4	2	0	x	x
CSc1ccc(/C=N/NC(=O)c2ccc3nc[nH]c3c2)cc1	0	-8	x	2.2*	x	i	FGF22 TSA DP=0
Nc1n[nH]c(=S)n1/N=C1/C(=O)Nc2ccccc21	-1	4	x	1.8*	0.05	i
Nc1cccc(-c2nc3ccc(C(=O)c4ccccc4)cc3[nH]2)c1	-1	1	-1	13*	0.031	i	FGF22 TSA DP=0
COc1ccc2c3c(n(C)c2c1)[C@@H](CO)N(Cc1ccccc1)CC31CN(C(=O)Nc2cccc(F)c2)C1	-2	3	2	0	x	x
SMILES	ERAP1 inh	Casp6 inh	SIRT5 inh	FGF22 binding-1	FGF22 binding-2	TSA no protein	others
C[C@@H]1CN([C@@H](C)CO)C(=O)c2cc(NC(=O)Cc3ccccc3)ccc2O[C@@H](C)CCCCO[C@H]1CN(C)S(=O)(=O)c1cccs1	x	x	x	0	x	x
O=[N+]([O-])c1ccc2nc(-c3ccccc3)[nH]c2c1	-1	-1	-2	1.7*	-0.04	i
CN(C)c1ccc2c(c1)[C@H]1C[C@H](CC(=O)NCc3cc(F)ccc3F)O[C@@H](CO)[C@H]1O2	-1	0	1	-1	x	x
N#C[C@@H]1[C@H](c2ccc(-c3cccnc3)cc2)[C@H](CO)N1C(=O)Nc1ccc(F)cc1	4	-2	0	2.7*	0.067[42 µM]	i
CC(=O)N1[C@@H](CO)[C@@H]2c3ccccc3N(C(=O)c3ccc(F)cc3)C[C@@H]21	-1	0	-4	1.8*	0.11	i
S=c1[nH]c2cc3ccccc3cc2[nH]1	3	1	4	2.1*	0.069	i
CCOc1c2ccc(C(=O)NCc3ccco3)cc2nn1CCOC	1	2	x	0	x	x
O=C(Nc1ccc(F)cc1)N[C@H]1CC[C@H](CCn2cc(-c3ccccc3F)nn2)O[C@H]1CO	-3	1	3	0	x	x
C[C@@H]1CN([C@@H](C)CO)C(=O)c2cc(NC(=O)c3ccccc3)ccc2O[C@@H](C)CCCCO[C@H]1CN(C)C(=O)Cc1ccccc1	0	-4	2	1	x	x
C[C@@H]1CN([C@@H](C)CO)C(=O)CCCn2nncc2CO[C@@H]1CN(C)S(=O)(=O)c1ccc(F)cc1	-3	-2	-3	1.3*!	0.058[42 µM]	i
C[C@H](CO)N1C[C@H](C)[C@H](CN(C)S(=O)(=O)c2ccc(F)cc2)Oc2ccc(NC(=O)c3ccncc3)cc2C1=O	0	-2	4	1.9*	0.048	i
Nc1ccccc1-c1ccc(Cl)cc1	-1	-5	-3	0	x	x
C[C@H]1CN([C@@H](C)CO)C(=O)c2cc(-c3ccncc3)cnc2O[C@@H]1CN(C)Cc1ccc(Oc2ccccc2)cc1	0	0	0	1	x	x
C[C@H](CO)N1C[C@H](C)[C@@H](CN(C)C(=O)Nc2cccc3ccccc23)Oc2c(NC(=O)C3CC3)cccc2C1=O	-4	1	7	2.2*	0.11	i
CN1C(=O)c2cc(NC(=O)c3cccc(F)c3)ccc2OC[C@H]2O[C@@H](CC(=O)NCc3ccccc3)CC[C@H]21	x	x	x	1.7*	-0.023[42 µM]	i
CCCN(CCC)CC(C)(C)NS(=O)(=O)c1ccc(Cl)cc1	2	2	x	1.4*	-0.022	i
CC(=O)Nc1ccc2c(O)cc(S(=O)(=O)O)cc2c1	2	35	4	-1	x	x
COc1cccc2sc(NNC(=O)C3COc4ccccc4O3)nc12 (stereo not given)	-1	-2	1	17*	0.22	i
C[C@H](CO)N1C[C@H](C)[C@H](CN(C)C(=O)Nc2ccc(C(F)(F)F)cc2)Oc2cc(-c3ccncc3)ccc2S1(=O)=O	0	1	0	1.4*	-0.2[42 µM]	i
